D1 antagonist: antagonists of human D1 dopamine receptor | HEK293 TREx D1 cells, calcium flux, dopamine EC80; hits give low values | activity change, negative = inhibition, % at 10 µM | actives 3.2% (n = 360,000) | AID 504652; in the data active = activity change below about -30%; also: % is scaled to controls: 0 for no effect and ±100 for the full control effect
Target sequence (P21728 whole entry, looked up): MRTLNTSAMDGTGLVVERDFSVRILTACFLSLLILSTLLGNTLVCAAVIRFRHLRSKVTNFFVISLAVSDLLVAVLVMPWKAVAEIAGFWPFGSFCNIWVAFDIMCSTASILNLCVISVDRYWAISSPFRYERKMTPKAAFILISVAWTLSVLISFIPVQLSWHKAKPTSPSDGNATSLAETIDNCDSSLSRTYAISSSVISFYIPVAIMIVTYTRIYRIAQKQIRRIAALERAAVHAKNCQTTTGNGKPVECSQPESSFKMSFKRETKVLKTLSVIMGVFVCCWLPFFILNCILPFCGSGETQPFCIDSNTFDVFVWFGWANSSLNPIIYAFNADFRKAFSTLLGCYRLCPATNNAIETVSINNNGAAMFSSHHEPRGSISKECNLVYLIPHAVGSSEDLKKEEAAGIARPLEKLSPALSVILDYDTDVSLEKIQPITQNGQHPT
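Calcium flux readout: force-coupled, inducible Hek293 Trex D1 line, cells induced overnight at 30 C with tetracycline, dye-loaded 30–90 min at RT. Antagonism scored against EC80 dopamine challenge given 180 s after compound.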
TRHR agonist: activates the human TRH receptor. P34981. TRHR cells, calcium flux fluo-8, FDSS agonist mode. activation, % at 2 µM. actives 0.18% (n = 360,000); also: 0% is about no effect
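Steps: seed TRHR cells overnight; add fluo-8 no-wash Ca dye, RT 30 min–1.5 h; record 10 s baseline; pin-transfer compounds; monitor fluorescence 1 cycle/s for the agonist window. Calcium increases flag candidate agonists.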
D1 ag: agonists of human D1 dopamine receptor. HEK293 T-REx D1 cells, calcium flux, agonist mode. activation, % at 2 µM. actives 1% (n = 360,000). AID 504660; also: 0% is about no effect
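Agonism was scored from calcium flux recorded over 180 s (1 read/s) after pintool compound addition, following a 10-cycle baseline. Cells were inducible force-coupled HEK293 TREx D1, plated overnight at 30 C and loaded with no-wash calcium dye.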
D1 potentiator: enhances dopamine response at the human D1 receptor | HEK293 TREx D1 cells, calcium flux, dopamine EC20 potentiation | potentiation, % at 10 µM | actives 0.036% (n = 360,000) | AID 504651; in the data active = potentiation above about 30%; also: 0% is about no effect
TRHR enhancer: allosterically enhances the human TRH receptor. enhancement, % at 2 µM. AID 493056. actives 0.66% (n = 360,000). P34981. TRHR cells, fluo-8 calcium fluorescence, EC20 TRH enhancement; in the data active = enhancement above about 30%; also: 0% is about no effect
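Enhancer read-out: after compound pinning and an initial kinetic agonist-mode read, an EC20 of TRH (10 nM final) was injected and fluo-8 calcium signal (Ex 480/Em 530) followed at 1 s/cycle for 100 cycles in TRHR-expressing cells.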
The depositor's hits bear a star; ! = not confirmed by another sample. Rows were chosen to be rich in hits. Some 4.6% of all compounds tested hit in one or more screens of this group. Rule as the data show it, unless noted: active = activation above about 30%; inactive = the rest.

`COc1ccc(Cl)cc1NC(=S)N1CCN(c2ccccn2)CC1` gave D1 antagonist 3, TRHR agonist 0, D1 ag 0, D1 potentiator -1 and TRHR enhancer 32*.
CCNc1nc(SCC(N)=O)nc2sc3c(c12)CCN(C)C3 was read as D1 antagonist -5, TRHR agonist -1, D1 ag 33*, D1 potentiator -4 and TRHR enhancer -2.
For O=C(COc1ccc2c(c1)OCO2)Nc1cccc(F)c1 the results were D1 antagonist -44*, TRHR agonist 0, D1 ag 3 and TRHR enhancer -4.
For O=C(Nc1ccc(Oc2cccnc2)cc1)C1CCN(Cc2ccccc2)CC1 the results were D1 antagonist -2, TRHR agonist 2, D1 ag 25, D1 potentiator -6 and TRHR enhancer 2.
`CCCC(=O)N(c1ccc2oc3c(c2c1)CCCC3)S(=O)(=O)c1cc(C)ccc1C` gave D1 antagonist -46*, TRHR agonist 1, D1 ag 2, D1 potentiator -3 and TRHR enhancer -2.
CC1(c2ccc([N+](=O)[O-])cc2)NC(=O)N(CC(=O)Nc2ccc(N3CCCCC3)cc2)C1=O (stereo not given) was read as D1 antagonist 33, TRHR agonist 3, D1 ag 18, D1 potentiator 5 and TRHR enhancer 1.
Screening CCc1ccc(-n2c(=O)c3cccnc3n2CC(=O)NCc2ccc(C)cc2)cc1 returned D1 antagonist 14, TRHR agonist 0, D1 ag 6, D1 potentiator -5 and TRHR enhancer -4.
For CC(C)c1c(C(=O)N/N=C/c2ccsc2)nnn1-c1nonc1N the results were D1 antagonist 28, TRHR agonist 2, D1 ag 39*, D1 potentiator 19 and TRHR enhancer 18.
CN(C)CC/C=C1\c2cc(F)ccc2CSc2ccccc21 was read as D1 antagonist -93*, TRHR agonist 2, D1 ag 23, D1 potentiator -6 and TRHR enhancer -1.
For Cc1ccc(C2(CCNC(C)c3cccs3)CCOC(C(C)C)C2)cc1 (stereo not given) the results were D1 antagonist 14, TRHR agonist 2, D1 ag 6, D1 potentiator 10 and TRHR enhancer 3.
CCOc1ccccc1C(=O)NCC(=O)Nc1ccc(-c2ccccc2)cc1 was read as D1 antagonist 5, TRHR agonist 1, D1 ag 0, D1 potentiator -2 and TRHR enhancer 6.
`COc1ccccc1NC(=O)C(NC(=O)c1ccc(C)cc1)c1ccccc1` (stereo not given) gave D1 antagonist 6, TRHR agonist 0, D1 ag 2, D1 potentiator -5 and TRHR enhancer -10.
Screening Cc1ccc(Cl)cc1NC(=O)c1oc2ccc(S(=O)(=O)N3CCCCCC3)cc2c1C returned D1 antagonist -1, TRHR agonist 0, D1 ag -2, D1 potentiator 0 and TRHR enhancer 7.
`Cc1cc(C=C2C(=O)c3ccccc3C2=O)c(C)n1-c1ccccc1` gave D1 antagonist -1, TRHR agonist 6, D1 ag 33*, D1 potentiator -3 and TRHR enhancer -9.
Screening CC(C)c1ccccc1NC1=CC(=O)CC(C)(C)C1 returned D1 antagonist 21, TRHR agonist 0, D1 ag 3, D1 potentiator -4 and TRHR enhancer -1.
CCCCC(=O)Nc1ccnc(-c2cccnc2)n1 was read as D1 antagonist -86*, TRHR agonist 0, D1 ag 220*, D1 potentiator -2 and TRHR enhancer 1.
Screening c1ccc(OCCCCN2CCCCC2)cc1 returned D1 antagonist 1, TRHR agonist 1, D1 ag 4, D1 potentiator 0 and TRHR enhancer 3.
CNC(=S)N(Cc1cccs1)Cc1cc2cc(OC)ccc2[nH]c1=O was read as D1 antagonist 8, TRHR agonist -1, D1 ag 5, D1 potentiator -1 and TRHR enhancer 0.
`O=C(COC(=O)CSc1nnc(-c2ccc(Cl)cc2)o1)NCc1ccc2c(c1)OCO2` gave D1 antagonist -36*, TRHR agonist -2, D1 ag 4, D1 potentiator -17 and TRHR enhancer -3.
`COc1ccc(C(=O)NCCN2CCN(C(=O)c3ccc(OC)cc3)CC2)cc1` gave D1 antagonist 1, TRHR agonist 0, D1 ag 1, D1 potentiator 3 and TRHR enhancer 1.
O=C(COC(=O)CNC(=O)c1cccs1)Nc1ccccc1C(F)(F)F was read as D1 antagonist -3, TRHR agonist -1, D1 ag 2, D1 potentiator -1 and TRHR enhancer -1.
For COc1cc(-c2nc3cnccn3c2Nc2ccc(C(C)C)cc2)ccc1O the results were D1 antagonist -7, TRHR agonist 0, D1 ag 34*!, D1 potentiator -1 and TRHR enhancer -5.
CCC1(c2ccc(F)cc2)NC(=O)N(CC(=O)N2CCc3ccccc3C2)C1=O (stereo not given) was read as D1 antagonist -2, TRHR agonist 0, D1 ag 2, D1 potentiator 3 and TRHR enhancer 4.
`O=C(COC(=O)COc1ccccc1)Nc1ncc([N+](=O)[O-])s1` gave D1 antagonist 9, TRHR agonist 0, D1 ag 6, D1 potentiator -8 and TRHR enhancer 1.
O=C(CCCc1nc2ccccc2s1)NCc1ccccc1F was read as D1 antagonist -42*, TRHR agonist -1, D1 ag 2, D1 potentiator 6 and TRHR enhancer -3.
Cc1cc(NC(=O)COc2cccc3cccnc23)no1 was read as D1 antagonist 0, TRHR agonist 0, D1 ag 1, D1 potentiator 0 and TRHR enhancer -1.
For Cc1cnc(C(=O)OCC(=O)Nc2ccc(C)c(S(=O)(=O)N3CCCCCC3)c2)cn1 the results were D1 antagonist 12, TRHR agonist 0, D1 ag 1, D1 potentiator -2 and TRHR enhancer 33*.
For COc1ccc(C2/C(=C(/O)c3ccc4c(c3)CC(C)O4)C(=O)C(=O)N2Cc2cccnc2)cc1 (stereo not given) the results were D1 antagonist -42*, TRHR agonist 0, D1 ag 0, D1 potentiator 2 and TRHR enhancer 14.
COc1cc(OC)c(NC(=O)CSc2cc(=O)n(C)c3ccc(Cl)cc23)cc1Cl was read as D1 antagonist 5, TRHR agonist 0, D1 ag 0, D1 potentiator 5 and TRHR enhancer 40*.

Source: PubChem
